Structures are written as SMILES. Values joined by “and” are separate entries in the source; they are usually repeats but may differ in a detail not shown here. Identical values can stand only once. A structure can be active in one record and inactive in another. Active and inactive are the calls of the source. How the source made its calls: active means hit-call score of the fitted dose curve at least 0.9, where 1 is the maximum; inactive means score below 0.9.

What is called AC50 is the concentration at which the activity in the assay is half-maximal.

The nature of the assay: ATG_Sox_CIS: Attagene CIS-FACTORIAL HepG2 Assay for human SRY-box transcription factor (SOX) (AID 2282960). The note with it: HepG2 Attagene cis-factorial SOX reporter, mRNA; actives raise or lower the signal. Here is the method: ATG_CIS is a cell-based, multiplexed-readout assay that uses HepG2, a human liver cell line, with measurements taken at 24 hours after chemical dosing in a 24-well plate.ATG_Sox_CIS is one of 52 assay component(s) measured or calculated from the ATG_CIS assay. It is designed to make measurements of mRNA induction, a form of inducible reporter, as detected with fluorescence intensity signals by Reverse transcription polymerase chain reaction (RT-PCR) and Capillary electrophoresis technology.Data from the assay component ATG_Sox_CIS was analyzed into 1 assay endpoint. This assay endpoint, ATG_Sox_CIS, was analyzed with bidirectional fitting relative to DMSO as the negative control and baseline of activity. Using a type of inducible reporter, measures of mRNA for gain or loss-of-signal activity can be used to understand the reporter gene at the transcription factor-level as they relate to the gene SOX1. Furthermore, this assay endpoint can be referred to as a primary readout, because this assay has produced multiple assay endpoints where this one serves a reporter gene function. To generalize the intended target to other relatable targets, this assay endpoint is annotated to the dna binding intended target family, where the subfamily is HMG box protein.
Human liver HepG2 cells are transiently transfected with multiple reporter transcription units (MRTUs) in 6-well plates using FuGene 6 reagent (Roche; 3 ml FuGene/1 mg DNA). The MRTU constructs are regulated by a cis-regulating element (promoter). […] A major difference between the CIS and TRANS system is that in CIS activities of endogenous TFs are measured, whereas the TRANS assay evaluates changes in activities of exogenous, chimeric NR-Gal4 proteins. […] At the end of 24 hour incubation, total RNA was isolated using TriZol reagent (Invitrogen). The isolated RNA is then reverse-transcribed using oligo(dT) primer and Mo-MLV reverse transcriptase (Invitrogen) with DNAse I (Ambion) treatment for 30 min. The one-tenth of the produced cDNA was amplified by PCR using Taq DNA polymerase (Invitrogen) and two reporter sequence-specific primers. The PCR products were fluorescently labeled by primer extension with 6-arboxyfluorescein (6-FAM) 5'-labeled reporter sequence-specific primer (2 min at 95 C, 20 s at 68 C and 10 min at 72 C) and these products were digested with 5U of HpaI (New England Biolabs) for 2h at 37 C. The fragments were purified using Qiaquick PCR columns (Qiagen), analyzed on an ABI 3130xL genetic analyzer (Applied Biosystems) with peak positions identified by using a set of X-rhodamine (ROX)-labeled MapMarker1000 molecular weight standards (BioVentures). The raw capillary electrophoresis data was processed using Attagraph software (Attagene).
With `O=C(O)C(F)(F)C(F)(F)C(F)(F)C(F)(F)C(F)(F)C(F)(F)C(F)(F)C(F)(F)C(F)(F)C(F)(F)F`, the AC50 is 58.4 µM (active) and the outcome was inactive.

For the molecule `CCC(C)c1cccc(C(C)CC)c1O` (stereo not given), the outcome was inactive. On the same count and under the same terms, for `Clc1ccc(COC(Cn2ccnc2)c2ccc(Cl)cc2Cl)cc1` (stereo not given) the value was “inactive”; for `COC[C@H](C)N(C(=O)CCl)c1c(C)csc1C`, “inactive”; for `CCCCC(CC)CO[N+](=O)[O-]` (stereo not given), “inactive”. The same measure, in the same setting: as for `O=C(CCl)CCl`, the entry is “inactive”.

As to `c1ccc(N=NNc2ccccc2)cc1`, the concentration at half-maximal activity (AC50) was 145 µM (active). For the molecule `CC(C)(OO)c1ccccc1`, the molecule was classed as inactive. Consider `OCC(O)CCl` (stereo not given), for which the call was inactive.

Take `COP(=S)(OC)Oc1c(Cl)cc(C)cc1Cl`: the molecule was called inactive.

Take `ClCCBr`: the outcome was inactive. Consider `C[C@@H](Oc1ccc(Cl)cc1Cl)C(=O)O`, for which the molecule was called inactive. The same measure, in the same setting: as for `COc1ccc(C=O)cc1OC`, the entry is “inactive”. `O=C1C2(Cl)C3(Cl)C4(Cl)C(Cl)(Cl)C5(Cl)C3(Cl)C1(Cl)C5(Cl)C24Cl` (stereo not given): the AC50 is 5.49 µM (active) and 15.5 µM (active); the result was inactive. As for `COc1cc(OC)nc(NC(=O)NS(=O)(=O)c2ncccc2C(=O)N(C)C)n1`, the call was inactive.

For `C=CCc1ccc(OC)cc1`, the molecule was called inactive. The same measure, in the same setting: as for `COP(=O)(OC)OC`, the entry is “inactive”. Still for that read-out and setting: for `ClC1=C(Cl)[C@]2(Cl)[C@H]3[C@H]([C@H]4C=C[C@H]3C4)[C@@]1(Cl)C2(Cl)Cl` the value was “inactive”. Still for that read-out and setting: for `CCOC(=O)CP(=O)(OCC)OCC` the value was “inactive”; for `O=Cc1cccc(Oc2ccccc2)c1`, “inactive”.

As for `N#CCc1ccc(Cl)cc1`, the molecule was called inactive. The same measure, in the same setting: for `C1CCC(NC2CCCCC2)CC1` the value was “inactive”; for `Cc1ccc2ccccc2c1C`, “inactive”. With `c1cc[c]([Hg][c]2ccccc2)cc1`, the outcome was inactive. Still for that read-out and setting: for `Cn1sc(Cl)cc1=O` the value was “inactive”. For the molecule `O=C1CCCN1`, the result was inactive. In the case of `CCC[CH2][Sn]([CH2]CCC)([CH2]CCC)[O]C(=O)c1ccccc1`, the call was inactive. Still for that read-out and setting: as for `Nc1cccc(Cl)c1`, the entry is “inactive”; as for `O=C(NCO)NCO`, “inactive”.

With `C=CC#N`, the result was inactive. Same read-out and setting: for `Clc1nc(Cl)nc(Cl)n1` the value was “inactive”. Same read-out and setting: as for `Cl/C=C/Cl`, the entry is “inactive”. The same measure, in the same setting: for `O=C(OC1CCCCC1)c1ccccc1C(=O)OC1CCCCC1` the value was “inactive”; for `Cc1cc(=O)[nH]o1`, “inactive”; for `O=CC=O`, “inactive”. As for `O=[N+]([O-])c1ccc(O)c([N+](=O)[O-])c1`, the outcome was inactive. Still for that read-out and setting: for `N#CN=C(N)N` the value was “inactive”; for `CC(C)(c1ccccc1)c1ccc(O)c(C(C)(C)c2ccccc2)c1`, “inactive”.

For the origin of these results see PubChem BioAssay (EPA / NIEHS).
